# Measured values from PubChem BioAssay (NCI).
# The panel holds about 83,000 compounds, 20% with a hit somewhere; the sample as a whole holds those more often.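 Testing used 96-well plates and a 48-hour single-concentration exposure. Example: -40 means 40% of the starting cells died.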 Values without a mark were called inactive. The source made the active and inactive calls. How the source made its calls: active means growth percent below 10; inactive means the rest.
# Assays:
# Assay in all cases: NCI-60 one-dose screen, 48 h (100 = growth as untreated, 0 = no growth, -100 = all killed)
# Conditions in all cases: 10 µM unless noted
# [1] = system: DU-145 prostate
# [2] = system: K-562 leukemia
# [3] = system: MALME-3M melanoma
# [4] = system: MDA-MB-231 breast
# [5] = system: RXF 393 renal
# [6] = system: SF-268 CNS
# [7] = system: SF-295 CNS
# [8] = system: SF-539 CNS
# [9] = system: UACC-257 melanoma
# [10] = system: M14 melanoma
Structure (SMILES),growth [1],growth [2],growth [3],growth [4],growth [5],growth [6],growth [7],growth [8],growth [9],growth [10]
O=S(=O)(Nc1ccc(F)c(Cl)c1)c1ccc(-c2cnc(C3CC3)o2)cc1,16.3%,15.4%,45%,36.2%,-9.55% (active),52.2%,5.73% (active),-14.7% (active),48.2%,24.8%
COc1ccc(S(=O)(=O)NCCCNc2cc(-c3c(-c4cccc(OC)c4)nc4sccn34)ccn2)cc1,46.4%,25.6%,66.1%,46.8%,56%,44.9%,40.5%,61.9%,53.3%,45%
CCCCCCCCCCCCCCCCCCNC(=O)[C@H]1CSC(c2ccc(F)c(OC)c2)N1 (stereo not given in full),26.5%,-56.3% (active),-91.2% (active),-83.4% (active),-93.6% (active),-69.9% (active),30.8%,-61.9% (active),-61.7% (active),-90.8% (active)
CCN(CC)CCCC(C)NCCCNc1cccc2cccnc12 (stereo not given),106%,97.5%,88.1%,81.4%,104%,86.6%,98%,100%,104%,104%
Nc1nc(SCc2ccccc2)c2ncn(C3CCCC3)c2n1,101%,104%,121%,106%,99.5%,121%,101%,91.2%,129%,129%
CC(C)(C)n1cc(-c2ccnc(NCCCNS(=O)(=O)c3cccc4ccccc34)c2)c(-c2cccc(O)c2)n1,42.5%,-4% (active),-19.2% (active),11.8%,0.843% (active),37.5%,8.6% (active),41.8%,-23.9% (active),2.67% (active)
CCCCCCCCCCCCNC(=O)[C@H]1CSC(c2ccc(OC)c(F)c2)N1 (stereo not given in full),-87.6% (active),-52.7% (active),-92.3% (active),-88.3% (active),-96.1% (active),-69.2% (active),-88.4% (active),-94.3% (active),-94.1% (active),-89.6% (active)
O=C(Nc1nc(-c2ccccc2)cc(-c2ccc(Cl)cc2)n1)c1ccncc1,103%,93.5%,99.3%,94.8%,85.7%,94.5%,100%,102%,104%,104%
CNC(=O)c1cc(Oc2ccc3nc(NC(=O)Nc4ccc(N5CCC(N(C)C)CC5)cc4)sc3c2)ccn1,74.1%,2.09% (active),56.1%,85.6%,61.5%,84.7%,98.9%,73.4%,105%,94%
CSc1[nH]c2ncnc(N)c2c1C#N,101%,84.6%,107%,98.8%,151%,113%,105%,96.3%,124%,95.1%
O=C1/C(=C/c2ccccc2)CN(CCC(=O)N2C/C(=C\c3ccccc3)C(=O)/C(=C/c3ccccc3)C2)C/C1=C\c1ccccc1,87.6%,11.6%,101%,75.2%,57.4%,66.6%,90.7%,90.9%,93.8%,52.4%
Cc1cc(=O)oc2cc(Oc3nc(-c4cccs4)cn4c(-c5cccs5)cnc34)ccc12,55.4%,81.6%,39.1%,63.2%,63.6%,76.3%,47.5%,60%,48.2%,67.5%
COc1ccc(/C=C/C(=O)c2ccc(NC(=O)c3cc4cc5ccccc5nc4s3)cc2)cc1OC,106%,80.6%,98.6%,91.6%,111%,98.9%,99.4%,99.7%,108%,98.9%
C=CC[N+]1(CC)CCN=C1CCCCCCCCCCCCCCCCC (stereo not given),-100% (active),-66.9% (active),-46.4% (active),-89.7% (active),-90.3% (active),-83.4% (active),-31.4% (active),-98.2% (active),-91.3% (active),-99.8% (active)
OC(c1cccc(C(F)(F)F)c1)c1cnccc1NC1CCCCCC1 (stereo not given),71.6%,3.23% (active),-77.7% (active),10.6%,32.3%,60.5%,14.2%,74.2%,39.5%,-21.8% (active)
COc1cc(NCCCCN=C(N)NC(N)=NC(C)C)c2ncccc2c1,127%,39.1%,-2.65% (active),21.3%,154%,54.1%,113%,78.1%,25.2%,92.4%
CCCCCCCCCC(=O)Oc1ccc(/C(=C(/C)Cc2cccc(OC)c2)c2ccc(OCCN(C)C)cc2)cc1,108%,100%,115%,105%,115%,100%,107%,103%,110%,105%
CC(=O)CC(C)(C)c1ccc(Cl)cc1,108%,101%,108%,106%,98%,95.7%,101%,102%,101%,96.8%
Nc1c(C(=O)Nc2cccc3c2OCCO3)sc2nc3c(cc12)CN(Cc1ccccc1)CC3,86%,20.1%,68.1%,66.4%,71.8%,74.2%,39.7%,65.2%,83%,54.6%
COc1nc2c(cc1S(=O)(=O)c1ccccc1)CCc1c-2cnn1Cc1ccccc1,83.5%,38%,91.3%,59.1%,38.8%,82.2%,42%,73.7%,48.3%,75.9%
O=C1O[C@H]([C@H](O)CO)C(O)=C1O,100%,107%,119%,97.1%,100%,117%,110%,108%,103%,106%
CCC(=O)Oc1ccc(/C(=C(\C)c2ccccc2)c2ccc(OCCN(CC)CC)cc2)cc1,102%,23%,80.3%,89.7%,93.4%,85.5%,95.2%,76.9%,87.4%,69%
CN1CCN(Cc2ccc(NC(=O)c3cncc(C#Cc4cncc5nccnc45)c3)cc2C(F)(F)F)CC1,47.7%,10.4%,-17.7% (active),26.9%,28.1%,58.9%,70.7%,26.9%,35.5%,9.82% (active)
O=C(Nc1ccc(CN2CCOCC2)cc1)c1[nH]ncc1Nc1ncnc2sccc12,5.47% (active),4.04% (active),8.16% (active),15.8%,-43% (active),1.23% (active),17.8%,-34.1% (active),19.9%,14.4%
O=C(CN1CCN(c2cc3c(cc2F)c(=O)c(C(=O)N/N=C/c2ccccc2)cn3C2CC2)CC1)N/N=C\c1ccccc1,90.4%,56.6%,120%,70.3%,72.7%,72.5%,74.8%,76.2%,99%,74.1%
c1ccc(Sc2ncnc3ccccc23)cc1,89.3%,71.4%,64.1%,93%,83.1%,70%,93.7%,89%,70.5%,71%
